An excerpt weighted towards active compounds, which were near 2.3% of everything screened.
Mcl1-Noxa inh: Mcl-1/Noxa interaction inhibition; TR-FRET Mcl-1/Noxa peptide binding, 2 h; inhibition, % at 21.7 µM; 220,000 tested, 1.5% active; AID 1022;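 active = compounds that cut the protein-peptide binding signal by more than 50% relative to plate controls in a single-dose test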;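 also: His-tagged Mcl-1 with rhodamine Noxa BH3 peptide and terbium anti-His antibody; 0% = Mcl-1 plus Noxa peptide wells and 100% = peptide-only wells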
Bcl-xL primary: Bcl-xL (human) inhibition; 320,000 tested, 0.7% active; Q07817; inhibition, % at 10.9 µM; AID 2129; GST-Bcl-xL / FITC-Bim BH3 peptide fluorescence polarization;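 active = inhibition above the mean of all tested compounds plus 3 SD, cutoff set per campaign, cut at about 30% in these data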;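 also: 0% = DMSO wells and 100% = unlabeled Bim-BH3 peptide competitor; inhibitors lower millipolarization by displacing the labeled peptide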
Target sequence (Q07817 whole entry, looked up): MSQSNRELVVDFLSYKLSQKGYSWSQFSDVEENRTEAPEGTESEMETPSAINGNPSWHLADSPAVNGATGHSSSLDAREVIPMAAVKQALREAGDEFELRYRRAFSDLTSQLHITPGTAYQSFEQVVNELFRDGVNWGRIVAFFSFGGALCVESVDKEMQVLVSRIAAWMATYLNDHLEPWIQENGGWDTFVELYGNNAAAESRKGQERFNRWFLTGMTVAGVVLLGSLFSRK
GLD-1 RNA inh: GLD-1-TGE RNA interaction inhibition (C. elegans); Q17339; 320,000 tested, 0.44% active; inhibition, % at 5.96 µM; purified GLD-1 + fluorescein TGE RNA, fluorescence polarization;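 active = percent inhibition above a per-plate cutoff, the plate mean of test compounds plus 3 SD, cut at about 30% in these data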;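 also: 0% = DMSO wells with GLD-1 and probe and 100% = wells lacking GLD-1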
Target sequence (Q17339 whole entry, looked up): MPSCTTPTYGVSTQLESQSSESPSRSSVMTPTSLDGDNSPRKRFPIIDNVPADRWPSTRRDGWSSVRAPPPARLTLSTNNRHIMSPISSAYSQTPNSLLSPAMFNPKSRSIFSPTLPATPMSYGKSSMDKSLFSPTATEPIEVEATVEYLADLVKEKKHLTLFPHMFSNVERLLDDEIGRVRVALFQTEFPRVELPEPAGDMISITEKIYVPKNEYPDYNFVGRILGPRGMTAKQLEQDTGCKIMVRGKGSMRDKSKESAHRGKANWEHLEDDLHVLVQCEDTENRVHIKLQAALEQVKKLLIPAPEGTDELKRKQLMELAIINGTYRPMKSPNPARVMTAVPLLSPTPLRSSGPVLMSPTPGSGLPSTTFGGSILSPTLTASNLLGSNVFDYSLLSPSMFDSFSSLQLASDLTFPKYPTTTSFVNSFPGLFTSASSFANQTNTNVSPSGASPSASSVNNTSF
MCL1 BIM primary: disrupts human MCL1 binding to BIM-BH3 peptide. Q07820. GST-MCL1 / FITC-Bim-BH3 fluorescence polarization. inhibition, % at 10.9 µM. 320,000 tested, 0.68% active;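 active = inhibition above the mean inhibition of all tested compounds plus 3 SD, set per campaign, cut at about 40% in these data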;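 also: 0% = DMSO wells and 100% = unlabeled Bim-BH3 peptide control; higher means more loss of mP so more displacement of Bim peptide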
Bim-Mcl-1: human Bim-Mcl-1 interaction inhibition. Q07820. Bead-based flow cytometry, Bim peptide-Mcl-1 binding. inhibition, % at 10 µM. 190,000 tested, 0.1% active. AID 1009; in the data active = inhibition above about 40%;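 also: 0% = no compound tracer wells and 100% = peptide blocker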
Mcl1 Bid PPI: Mcl-1/Bid interaction inhibition. Q07820. TR-FRET Mcl-1/Bid-Dy647 peptide binding, 1536-well. inhibition, % at 21.7 µM. 220,000 tested, 0.97% active. AID 1021;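 active = compounds that cut the binding signal by more than half at the single screening dose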;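 also: His-tagged Mcl-1 with europium anti-His antibody binding Bid BH3 peptide; 0% = Mcl-1 plus peptide wells and 100% = peptide-only wells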
An asterisk follows results filed as active; nt = no result shown.

SMILES | Mcl1-Noxa inh | Bcl-xL primary | GLD-1 RNA inh | MCL1 BIM primary | Bim-Mcl-1 | Mcl1 Bid PPI
CCOc1ccc(C(=O)Nc2ccc(NC(=O)c3ccco3)c(Cl)c2)cc1Cl | -32 | 0 | 3 | 5 | -17 | -32
Cc1ccc(-c2cc(C(=O)N3CCN(c4ccc(F)cc4)CC3)c3ccccc3n2)o1 | 44 | 5 | -3 | 11 | 0 | -62
CC(NCC(O)c1ccc([N+](=O)[O-])cc1)C12CC3CC(CC(C3)C1)C2 (stereo not drawn) | -12 | 4 | 9 | -2 | nt | -10
CNC(=S)N(CCc1ccc(S(N)(=O)=O)cc1)C1CC(=O)N(c2ccccc2F)C1=O (stereo not drawn) | 45 | -6 | -3 | -2 | 0 | 61*
Cc1n[nH]c(=S)c2nn(-c3ccccc3)c(C)c12 | 15 | nt | nt | nt | 0 | 70*
COc1ccc(C2=CC3=C(Br)C(=O)C(C)(OC(=O)c4ccc(Cl)nc4)C(=O)C3=CO2)cc1 (stereo not drawn) | 53* | 21 | 9 | 26 | nt | -10
N#CCSc1nc2cc(C(=O)N3CCCC3)ccc2c(=O)n1Cc1ccccc1 | 19 | 1 | -8 | 4 | 15 | 18
COc1cc([N+](=O)[O-])c2ncsc2c1 | 12 | 3 | 2 | -2 | -9 | 9
O=C(O)c1ccc2ncsc2c1 | 56* | 2 | 5 | -2 | nt | 92*
COc1cc(NC(=O)c2cc3c(C)nc4ccccc4c3o2)cc(OC)c1OC | 56* | 0 | -3 | 3 | -1 | -20
CC(=O)Nc1nonc1NC(=O)CSc1ccccn1 | 5 | 0 | 83* | -7 | -6 | -15
COc1ccc(CNC(=O)CN(C(=O)CCC(=O)Nc2nccs2)c2ccccc2C)cc1 | nt | 7 | 3 | 4 | nt | nt
COc1cccc(/C=N/n2c(SC)nnc2-c2ccccc2)c1O | 51* | 10 | -3 | 8 | 0 | -98
CCN1C(=O)N(C(C)=O)C2C1N(C(C)=O)C(=O)N2C(C)=O (stereo not drawn) | -1 | 4 | 0 | -1 | -1 | 53*
CNC(=O)c1cc(C(=O)c2ccc(C(F)(F)F)cc2)c[nH]1 | nt | 3 | 1 | 5 | nt | nt
O=C(NC1CCCC1)c1cc(Cl)ccc1[N+](=O)[O-] | 11 | -1 | -6 | -4 | -6 | 0
CCOCCCNC(=O)/C(C#N)=C/c1ccc([N+](=O)[O-])o1 | 6 | 34* | 46* | 34 | 0 | -8
Cc1ccc(CNC(=O)CNC(=S)N(Cc2ccccc2)Cc2ccccc2F)cc1 | 4 | nt | nt | nt | -1 | 3
O=C(COc1cccnc1[N+](=O)[O-])NCCc1ccccc1 | -3 | -7 | 5 | -9 | 0 | -1
O=C(NCCCN1CCCC1=O)NC1CCCCC1 | 12 | 1 | -8 | 0 | 54* | -8
CCN(CC)S(=O)(=O)c1ccc(C(=O)OC2CCCCC2CN(C)C)cc1 (stereo not drawn) | -4 | -2 | 8 | 2 | -3 | 51*
O=C(Nc1ccc(N2CCCC2)cc1)c1ccc2ccccc2c1 | 74* | 4 | -2 | 4 | 11 | -34
O=C(/C=C/N1CCOCC1)c1cc2ccccc2o1 | 6 | -16 | -25 | -18 | 2 | 75*
CSc1nc(SCC(=O)O)c2sc3nc(-c4ccccc4)c4c(c3c2n1)CCC4 | -77 | nt | nt | nt | nt | 90*
CN(C)S(=O)(=O)c1ccc(C(=O)Oc2coc(CSc3ncccn3)cc2=O)cc1 | -8 | 1 | -6 | 6 | -1 | -28
SMILES | Mcl1-Noxa inh | Bcl-xL primary | GLD-1 RNA inh | MCL1 BIM primary | Bim-Mcl-1 | Mcl1 Bid PPI
COC(=O)c1cccc(Cn2c(Cl)c(/C=N/NC(=O)c3ccco3)sc2=O)c1 | nt | -3 | -10 | -8 | nt | nt
COc1ccc2c(N)c(C(=O)NN)[nH]c2c1 | 64* | 4 | 2 | 3 | nt | -195
Cc1cc(C)cc(N(CC(=O)Nc2ccc(Br)cc2)S(=O)(=O)c2c(C)[nH]c(=O)[nH]c2=O)c1 | nt | 7 | -1 | 7 | nt | nt
CCCCN(CCCC)CCNC(=O)CSCc1ccc(C)cc1 | 23 | 2 | 0 | 8 | -2 | 36
CCOc1ccc(N2C(=O)CC(N(CCc3ccc(S(N)(=O)=O)cc3)C(C)=O)C2=O)cc1 (stereo not drawn) | 7 | 3 | 1 | -5 | nt | 7
C=C(C)c1cccc(C(C)(C)NC(=O)Nc2ccc(C)cn2)c1 | 16 | 0 | 1 | -9 | 7 | -10
CN(CC(=O)O/N=C(\N)c1ccc([N+](=O)[O-])cc1)S(=O)(=O)c1ccccc1 | 83* | 7 | 5 | 1 | 95* | 11
CCC1Cc2c(nc(N)c3c(N)nc(N4CCCCC4)c(C#N)c23)O1 (stereo not drawn) | 11 | 13 | 4 | 9 | -3 | -53
CCN(CC)C(=O)Cn1c(=O)n(C)c2ccccc21 | -18 | 5 | -4 | 1 | nt | -86
C=CCn1c(C)cc(C2=NNC(=NC(C)(C)C)SC2)c1C | 29 | 4 | -1 | 9 | -6 | 21
Cc1ccc(F)cc1CNC(=O)C1CCC(=O)N(C2CC2)C1 (stereo not drawn) | nt | 5 | 0 | 9 | nt | nt
CN(C)c1nc(N)c([N+](=O)[O-])c(NCC2CCCO2)n1 (stereo not drawn) | -11 | 2 | 7 | 3 | nt | -14
N#Cc1cc(C(=O)c2cc(F)ccc2O)cn(-c2nccs2)c1=O | 27 | 38* | 11 | -1 | 0 | -41
O=C(Oc1ccccc1O)c1cccc2ccccc12 | -3 | 4 | 0 | -1 | -1 | -41
Nc1c2c(nc3ccc(Br)cc13)N(Cc1ccccc1)CC2 | 84* | 1 | 3 | -9 | 0 | 14
CCOc1cc(/C=C2\C(=O)N(c3nc(-c4ccc(Br)cc4)cs3)N=C2c2ccccc2)ccc1O | 94* | 3 | -9 | 7 | -3 | 81*
CN(C)c1ccc(NC(=O)CCn2c(=S)oc3ccccc32)cc1 | 68* | 1 | 0 | 30 | 2 | -15
O=C(NNc1cccc(Cl)n1)Nc1ccccc1 | 11 | -1 | 4 | -6 | 2 | -12
COc1ccc(N2CCC(CNC(=O)Nc3ccccc3)C2)cc1 (stereo not drawn) | 82* | 7 | 7 | 24 | -5 | -44
Cn1nc(C(C)(C)C)c([N+](=O)[O-])c1C(=O)N1CCCCCC1 | nt | 2 | -11 | -1 | nt | nt
Cc1ccc2cc(CN(CC3CCCO3)C(=O)c3cccs3)c(=O)[nH]c2c1 (stereo not drawn) | nt | -4 | -4 | -4 | nt | nt
O=[N+]([O-])c1cc([N+](=O)[O-])c2cccnc2c1Oc1ccccc1O | 92* | 11 | 6 | 18 | 0 | -59
O=C(O)/C=C\c1ccccc1Oc1cccc(Cl)c1 | 18 | 32* | -2 | 2 | 0 | 5
CCOc1ccc(S(=O)(=O)Nc2nc3ccccc3nc2-n2ccc(=NC(=O)c3cccs3)cc2)cc1 | -132 | -3 | 2 | 2 | -1 | -84
Cc1ccc(NC(=O)COC(=O)c2cccc(N3C(=O)c4ccccc4C3=O)c2)cc1 | 1 | 5 | 2 | 7 | nt | -61

Screening results deposited in PubChem BioAssay by several laboratories.
